Most compounds without a hit are left out; they make up all but 3.8% or so of the library.
ELG1 repair inh = ELG1-dependent DNA repair inhibition; actives 2.3% (n = 330,000); HEK293T ELG1-luciferase reporter, luminescence, 16 h; DNA damage induced by 5-fluorouridine; Potency, µM (titrated, usually from 46.1 µM), for inactives: at the highest dose activity change, negative = inhibition, most hits filed as inhibitors; also: % is scaled to controls: 0 for no effect and ±100 for the full control effect; nearly all actives have a fitted effect of over 55% in size
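Cells (2,000 per well) received 5-fluorouridine plus test compound or DMSO and were incubated 16 hr at 37 °C, 5% CO2. Luciferase activity was read by luminescence 30 min after ONE-Glo addition; signal suppression marked inhibition of damage-induced ELG1 function.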
Nrf2 activator = activators of Nrf2 (ARE) signaling; AREc32 ARE-luciferase reporter (MCF7-derived line), luminescence, 24 h; Potency, µM (titrated, usually from 46.1 µM), for inactives: top-dose activation, most hits filed as activators; actives 0.31% (n = 410,000); also: % of control where 0% means no effect; nearly all actives have a fitted effect of over 65% in size
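Steps: seed AREc32_Fluc cells (1000/well, 5% FBS OPTI-MEM); incubate overnight at 37 deg C; add 23 nL compound; incubate 24 hr; add Steady-Glo; hold 30 min RT; read luminescence.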
A549 viability = counter-screen for Nrf2 inhibitors: cytotoxicity in A549 cells | A549 ARE-Fluc cells, CellTiter-Fluor viability, 18-24 h | Potency, µM (series often up to 46 µM), for the others: at the top dose activity change, negative = cytotoxicity, hits mostly inhibitors | actives 0.16% (n = 390,000); also: % is scaled to controls: 0 for no effect and ±100 for the full control effect
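Cytotoxicity counterscreen: CellTiter-Fluor fluorescence was measured in A549 ARE_Fluc cells after 18-24 h of compound exposure in a concentration series. The subsequent BugLite luminescent read reports ARE-luciferase activity.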
IDH1 R132H inh = blocks human mutant IDH1 R132H enzyme; actives 0.093% (n = 390,000); O75874; IDH1-R132H enzyme, NADPH consumption, diaphorase/resazurin fluorescence; AID 602179; Potency, µM (series often up to 76.6 µM), inactives show top-dose activity change, negative = inhibition, most hits filed as inhibitors; also: % is scaled to controls: 0 for no effect and ±100 for the full control effect; nearly all actives have a fitted effect of over 65% in size
Target sequence (O75874 whole entry R132H, stated change not applied): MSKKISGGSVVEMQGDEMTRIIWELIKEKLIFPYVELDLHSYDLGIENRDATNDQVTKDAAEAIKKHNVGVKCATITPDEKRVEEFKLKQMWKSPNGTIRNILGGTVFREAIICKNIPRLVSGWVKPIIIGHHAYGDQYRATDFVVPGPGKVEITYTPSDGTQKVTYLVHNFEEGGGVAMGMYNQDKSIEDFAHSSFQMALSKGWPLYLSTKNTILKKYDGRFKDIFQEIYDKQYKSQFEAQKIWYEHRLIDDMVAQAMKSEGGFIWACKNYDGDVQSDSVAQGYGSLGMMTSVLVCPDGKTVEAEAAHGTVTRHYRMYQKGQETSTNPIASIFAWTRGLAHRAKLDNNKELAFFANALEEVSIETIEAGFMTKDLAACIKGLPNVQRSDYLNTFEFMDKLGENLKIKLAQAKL
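IDH1-R132H (0.5 ug/mL dispensed) in pH 7.5 Tris buffer was preincubated 30 min with compound, then given a substrate mix of 0.016 mM NADPH and 2 mM alpha-KG for 80 min at room temperature; remaining NADPH was read by diaphorase/resazurin fluorescence.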
Nrf2 block = blocks Nrf2 signaling. A549 ARE-Fluc reporter, luciferase luminescence, 18-24 h. Potency, µM (series often up to 46 µM), for the others: at the highest dose activity change, negative = inhibition, actives largely listed as inhibitors. actives 2.1% (n = 360,000); also: % is scaled to controls: 0 for no effect and ±100 for the full control effect; nearly all actives have a fitted effect of over 60% in size
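Reporter: ARE-Fluc in A549. Exposure: 18-24 h, 37 °C, 5% CO2, 5% FBS OPTI-MEM. Readouts: fluorescent cytotoxicity (CellTiter-Fluor), then luminescent Nrf2 signal after BugLite.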
* = called active by the depositor; u = inconclusive; x = no result given; [ ] = another dose, or the depositor's remark. Calls follow the shape of the dose curve; as a rule, active = well fitted curve in the direction sought with a large enough effect; inconclusive = small, poorly fitted or top-dose-only effect, or another doubt; inactive = no such curve, though single readings can be large; an effect the other way counts as inactive or inconclusive. Potency is read from the fitted curve at half-maximal effect.

SMILES	ELG1 repair inh	Nrf2 activator	A549 viability	IDH1 R132H inh	Nrf2 block
CCN(CC)S(=O)(=O)c1ccc(OC)c(NC(=O)c2ccc(N3CCCC3=O)cc2)c1	-10.8%	-0.3%	-6.9%	-1.9%	-0.6%
CCOc1ccc(CNC(=O)CCCn2nc(C)c3sc4ccccc4c3c2=O)cc1	x	-0.9%	13.5%	-17.3%	u
O=C(CN1C(=O)NC2(CCCC2)C1=O)N1CCN(S(=O)(=O)c2cccc(C(F)(F)F)c2)CC1	9.4%	-0.7%	5.4%	-0.8%	-12.9%
CCC(=O)N1CCc2cc(Br)cc(S(=O)(=O)N3CCCC(C(=O)NC(C)(C)C)C3)c21 (stereo not drawn)	-21.1%	-0.8%	2.1%	3.2%	-12.0%
c1csc(-c2nnc(N3CCOCC3)c3ccccc23)c1	-10.1%	-0.6%	1.8%	13.1%	u
COc1ccc(N/C=C2\C(=O)CCc3c2oc2cc(Cl)c(O)c(Cl)c32)cc1	-3.9%	7.08µM*	-3.3%	4.1%	0.0%
Nc1nc(Nc2ccccc2)nc(NCc2ccccc2)c1[N+](=O)[O-]	20.6µM*	6.0%	u	-18.5%	23.1µM*
CCOC(=O)C1=C(CN2CCSCC2)NC(=O)NC1c1ccc2c(c1)OCO2 (stereo not drawn)	0.8%	-0.3%	1.1%	2.7%	-6.1%
Cc1cccc(CSc2nc(-c3cccc(C)c3)nc3c2Cc2c(CO)cnc(C)c2O3)c1	x	3.7%	13.8%	7.6%	u
CCN(C[C@H]1N[C@@](Cc2ccccc2)(C(=O)OC)[C@H]2C(=O)N(Cc3ccccc3)C(=O)[C@@H]12)S(=O)(=O)c1ccc(C(F)(F)F)cc1	-19.3%	0.6%	-1.1%	3.3%	8.8%
COc1cc(Cn2c(=O)oc3ccc(C)cc32)ccc1OCCC(C)C	x	3.6%	-7.7%	13.9%	20.6µM*
O=c1[nH]c(CN2CCN(c3ccc(O)cc3)CC2)nc2scc(-c3ccc(Cl)cc3)c12	u	5.8%	u	-7.9%	u
OCCN1CCN(c2cc(-c3ccc4ccccc4c3)nc3ccnn23)CC1	x	3.1%	x	x	x
O=C(NCc1ccc(F)cc1)c1c2c(nc3ccccc13)CCN(Cc1ccccc1)C2	0.8%	0.2%	-4.2%	-5.6%	8.0%
COc1ccc([C@H]2CC(=O)C=C(c3cccc4c3Oc3ccccc3S4)C2)cc1OC	18.3µM*	4.3%	-8.3%	-9.7%	u
c1ccc2c(c1)nc(NCCN1CCOCC1)c1nncn12	u	-0.1%	-3.2%	0.3%	-3.2%
C=CCC[C@H](Cc1ccc(F)cc1)C(=O)OC[C@H](Cc1c[nH]c2ccccc12)NC(=O)[C@@H](CC=C)CC(=O)N(CCO)Cc1ccccc1	23.1µM*	-3.4%	u	0.0%	u
CC(C)Cn1c(N)c(C(=O)COC(=O)c2ccncc2)c(=O)n(C)c1=O	u	0.2%	5.7%	5.2%	x
O=C(O)/C=C/C(=O)N1N=C(c2ccco2)CC1c1ccco1 (stereo not drawn)	1.1%	30.2%	-1.5%	1.1%	0.9%
Cc1cc(C)c(C(=O)NCCCN2CCOCC2)c(C)c1	7.9%	0.3%	-0.4%	-5.5%	1.0%
Nc1nccnc1C(=O)OCC(=O)C12CC3CC(CC(C3)C1)C2	0.0%	-0.2%	9.5%	1.7%	20.2%
O=C1S/C(=C\c2ccc(O)c([N+](=O)[O-])c2)C(=O)N1c1ccccc1Cl	u	6.1%	u	-3.0%	u
CCS(=O)(=O)N1Cc2ccccc2CC1C(=O)Nc1ccc(OC)c(OC)c1 (stereo not drawn)	-1.7%	-0.4%	5.4%	16.7%	6.7%
O=C(NCc1ccccn1)c1cc(Cl)ccc1OCc1ccccc1	16.4µM*	0.4%	2.3%	5.9%	6.0%
COc1ccc(C2CC(c3cccs3)=NN2C(=O)CSc2nc3c(cnn3-c3ccccc3)c(=O)[nH]2)cc1 (stereo not drawn)	u	-1.5%	-26.2%	-8.8%	16.4µM*
SMILES	ELG1 repair inh	Nrf2 activator	A549 viability	IDH1 R132H inh	Nrf2 block
CCN(C[C@H]1N[C@@](CC)(C(=O)OC)[C@H]2C(=O)N(Cc3ccccc3)C(=O)[C@@H]12)C(=O)c1ccccc1	20.6µM*	0.6%	-6.2%	-3.5%[38.3 µM]	-0.1%
O=C(Nc1ccc(OCc2cc(=O)n3ccccc3n2)cc1)c1ccccc1Cl	x	-1.1%	11.0%	-4.2%	x
COc1ccc2c(c1)[nH]c1c(N3CCN(Cc4ccc5c(c4)OCO5)CC3)ncnc12	20.6µM*	0.5%	-6.4%	4.2%	13µM*
CCOc1ccc(-c2nc(CSCC(=O)N3CCN(c4cccc(C(F)(F)F)c4)CC3)c(C)o2)cc1	x	-2.8%	u	16.0%	x
O=c1cc(-c2ccc(F)cc2)oc2ccccc12	x	11.2µM*	1.3%	2.5%	11.0%
COc1cccc(C)c1NC(=O)C(OC(=O)CNC(=O)c1ccccc1)c1ccccc1 (stereo not drawn)	x	x	0.2%	x	16.7%
COc1ccc(Cl)cc1C=CC=Nc1ccccc1O	x	10µM*	-7.3%	5.4%	-6.9%
Cc1cccc(N2CCN(c3ncnc4onc(C)c34)CC2C)c1 (stereo not drawn)	x	-0.5%	u	7.7%	23.1µM*
C[C@H](CO)N1C[C@H](C)[C@@H](CN(C)S(=O)(=O)c2ccccc2)Oc2ccc(NS(=O)(=O)c3ccc(F)cc3)cc2C1=O	u	0.9%	-2.1%	-5.4%	-8.1%
Cc1cccc(-c2nc3c4ccccc4nc(NCc4ccc(Cl)cc4)n3n2)c1	x	3.6%	7.5%	-24.8%	u
COc1ccc(N(CC(=O)NCCSc2ccccc2)S(=O)(=O)c2ccccc2)c(OC)c1	20.6µM*	2.2%	-12.4%	6.4%	-21.2%
COc1ccc(NC(=O)C2CCCN(S(C)(=O)=O)C2)cc1Cl (stereo not drawn)	18.4%	0.1%	-1.5%	-6.7%	-11.1%
CC(C)(C)CC(C)(C)NC(=O)CSCC(=O)Nc1ccc2ccccc2c1	10.3%	12.6%	u	7.6%	16.4µM*
COc1cccc(NC(=O)COc2ncnc3sc(C)c(C)c23)c1	-1.5%	2.7%	-2.1%	-1.0%	-0.5%
Cc1cccc(Cn2cc(/C=C/[N+](=O)[O-])c3ccccc32)c1	17.1%	-3.1%	x	u	16.4µM*
N#Cc1c(N)n(CCNC(=O)c2ccc(Cl)cc2)c2nc3ccccc3nc12	u	-0.1%	9.5%	-0.4%	9.2µM*
CN(C(=O)CC1C(=O)NCCN1Cc1cccc(C(F)(F)F)c1)C1CCOCC1 (stereo not drawn)	0.0%	0.2%	4.3%	11.6%	4.5%
CCCN(C(=O)CCSc1ccc(F)cc1)c1c(N)n(Cc2ccccc2)c(=O)[nH]c1=O	-2.4%	-0.5%	-11.1%	-1.6%	3.2%
O=C(Nc1ccc(N2CCOCC2)c(S(=O)(=O)Nc2ccccc2Cl)c1)c1ccc(=O)[nH]n1	x	0.7%	-0.1%	u	-19.9%
Cc1ccc(S(=O)(=O)N(C)C)cc1NC(=O)c1cc(S(=O)(=O)N2CCCCC2)ccc1N1CCOCC1	10.3µM*	0.4%	-0.2%	-4.2%	-17.9%
OC[C@@H]1CN(CCN2CCOCC2)C[C@H](n2cnc3c(NC4CCCC4)ncnc32)O1	x	0.5%[9.22 µM]	x	x	x
